# Source: PubChem
# Avidin bead fluor – green autofluorescence of compounds with avidin beads – biophysical, 488/530 nm, flow cytometry, artefact control, profiling panel | compound fluorescence 488/530 nm; stronger effect = higher value | fluorescence (KMESF) at 10 µM | actives 0.38% (n = 220,000) | AID 1775, 2009; in the data active = fluorescence above about 47
# RGS8-Gao reg – RGS8-Galphao binding modulators, primary screen, biochemical, multiplexed bead flow cytometry; actives lie on both sides; actives 0.34% (n = 220,000); response (percent of control binding), % at 10 µM; Guanine nucleotide-binding protein G(o) subunit alpha (Homo sapiens), P09471; in the data active = response below about 60% or above about 140%; inactive = in between;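 also: Galphao activated as the GDP aluminium fluoride complex binding bead-coupled RGS8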
# Target sequence (P09471 whole entry, looked up): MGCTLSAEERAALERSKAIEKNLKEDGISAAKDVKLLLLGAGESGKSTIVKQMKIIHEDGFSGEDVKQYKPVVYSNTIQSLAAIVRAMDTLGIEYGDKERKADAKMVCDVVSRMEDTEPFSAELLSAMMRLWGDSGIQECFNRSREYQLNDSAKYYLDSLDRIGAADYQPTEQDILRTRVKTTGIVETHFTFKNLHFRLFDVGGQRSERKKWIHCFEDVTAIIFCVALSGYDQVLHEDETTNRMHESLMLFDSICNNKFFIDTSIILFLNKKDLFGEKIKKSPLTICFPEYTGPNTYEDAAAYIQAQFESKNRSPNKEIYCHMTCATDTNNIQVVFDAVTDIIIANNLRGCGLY
# GSH fluor – compound fluorescence on glutathione beads, profiling panel, artefact control, biophysical, 488/530 nm, flow cytometry; GSH beads flow cytometry, compound fluorescence 488/530 nm; stronger effect = higher value; fluorescence (KMESF) at 10 µM; actives 0.25% (n = 190,000); in the data active = fluorescence above about 89;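 also: glutathione beads carrying GST-tagged Bcl family fusion proteins plus one bare bead set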
# RGS7-Gao – RGS7-Galphao binding modulators, primary screen, biochemical, multiplexed bead flow cytometry | Guanine nucleotide-binding protein G(o) subunit alpha (Homo sapiens), P09471 | actives 0.35% (n = 220,000) | binding response (% of control), % at 10 µM | AID 1439, 2008 | actives lie on both sides; in the data active = binding response below about 49% or above about 150%; inconclusive = no clear call, values can overlap the other calls; inactive = in between;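 also: fluorescent Galphao held in activated GDP-AlF4 state binding bead-coupled RGS7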
# RGS4-Gao reg – modulators of RGS4 binding to Galphao, primary screen, biochemical, multiplexed bead flow cytometry. Guanine nucleotide-binding protein G(o) subunit alpha (Homo sapiens), P09471. actives lie on both sides. binding response (% of control), % at 10 µM. actives 0.33% (n = 220,000). AID 1415, 2008; in the data active = binding response below about 49% or above about 150%; inactive = in between;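 also: fluorescent Galphao activated with aluminum fluoride binding bead-coupled RGS4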
# RGS16-Gao – modulators of RGS16 binding to Galphao, primary screen, biochemical, human proteins, multiplexed bead flow cytometry; Regulator of G-protein signaling 16 (Homo sapiens) + Guanine nucleotide-binding protein …; bead-based flow cytometry RGS16-Galphao binding, fluorescence; actives lie on both sides; binding response (% of control), % at 10 µM; actives 0.38% (n = 220,000); call rule not given here;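 also: Galphao activated by GDP with aluminum fluoride before binding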
# Target sequence (O15492 whole entry, looked up): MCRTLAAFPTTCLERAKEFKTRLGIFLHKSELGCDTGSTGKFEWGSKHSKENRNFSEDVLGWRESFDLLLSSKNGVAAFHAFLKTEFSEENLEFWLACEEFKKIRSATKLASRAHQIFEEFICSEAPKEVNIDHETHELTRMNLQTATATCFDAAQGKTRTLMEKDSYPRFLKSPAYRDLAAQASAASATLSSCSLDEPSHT
# Target sequence (P09471 whole entry, looked up): as the sequence (P09471 whole entry, looked up) above
# A number is an active result; . = inactive; ? = inconclusive; / = no result given; [ ] = dose if it differs, or a comment. A selection: hits, their analogues and other compounds. The true share with any hit is near 1.2%.
SMILES,Avidin bead fluor,RGS8-Gao reg,GSH fluor,RGS7-Gao,RGS4-Gao reg,RGS16-Gao
CCc1nc2cc([N+](=O)[O-])c([N+](=O)[O-])cc2[nH]1,.,.,.,.,.,.
O=C(COc1ccc2ccccc2c1)N1CCN(C(=O)c2cccnc2)CC1,85,.,.,.,.,.
Cn1c(-c2ccc(F)cc2)cnc1NCc1cc2c(cc1[N+](=O)[O-])OCO2,.,.,.,.,.,.
O=C(Nc1c(C(=O)Nc2cccc3ccccc23)cnn1-c1ccccc1)c1ccco1,.,.,99,.,.,.
CC(C(=O)OCc1nnc(-c2ccccc2)o1)N1C(=O)c2ccccc2C1=O (stereo unspecified),.,.,263,.,.,.
O=C1C2CCCN2C(c2ccc(Br)cc2)N1c1ccc(F)cc1 (stereo unspecified),.,.,.,.,.,.
COc1ccccc1NC(=O)N1CCCC1C(=O)NC12CC3CC(CC(C3)C1)C2 (stereo unspecified),.,.,280,.,.,.
COc1cccc(/C=N/n2c(-c3ccco3)nc3ccccc3c2=O)c1OC,.,.,.,.,.,.
O=C(Nc1ccccc1)N(C1=NCCC1)c1ccccc1,.,.,/,?,.,.
Cc1ccc(S(=O)(=O)Nc2nc(C)c(NC(=O)OCCCl)s2)cc1,62,.,.,.,.,.
O=C(Cc1ccc(Cl)cc1)NNC(=S)NC(=O)c1cccnc1,.,.,.,.,.,.
N#C/C(=C\c1ccc(N2CCOCC2)o1)C(=O)NCCc1ccccc1,.,.,.,.,.,.
OCCNc1cnc2ccccc2n1,.,.,.,?,.,.
CCCCCCc1cc2cc(-c3nnc(-c4cc(OC)c(OC)c(OC)c4)o3)c(=O)oc2cc1O,.,.,113,.,.,.
O=C(O)COc1ccccc1/C=C1\SC(=S)N(c2cccnc2)C1=O,.,.,/,?,.,.
COc1ccc(CN2CCc3ccccc3C2)c(OC)c1,.,.,/,?,.,.
C=CCn1c(SCC(=O)Nc2cccc3ccccc23)nnc1-c1cnccn1,51,.,.,.,.,.
CN(CCO)C(=O)c1cccc2c1-c1ccccc1C2=O,.,.,259,.,.,.
COc1ccc(OCC(=O)O/N=C(\N)Cc2ccc(Cl)cc2)cc1,54,.,.,.,.,.
CCCCCCC(=O)Nc1nnc(CC)s1,.,.,.,.,.,.
O=C(Nc1ccccc1)NC1CCCCNC1=O (stereo unspecified),.,.,/,?,.,.
CCC(=O)NC(Nc1ncc(C)s1)(C(=O)OC)C(F)(F)F (stereo unspecified),.,.,124,.,.,.
O=C(NC(=O)c1ccccc1O)c1ccc(C(F)(F)F)cc1,.,.,/,?,.,.
Cc1nc(C(F)(F)F)ccc1C(=O)Nc1ccccc1F,.,.,/,?,.,.
CN(CCOc1ccc(-c2ccn(S(=O)(=O)c3cccc4ccccc34)n2)cc1)c1ccccn1,.,.,.,.,.,.
SMILES,Avidin bead fluor,RGS8-Gao reg,GSH fluor,RGS7-Gao,RGS4-Gao reg,RGS16-Gao
CCOC(=O)C1=C(c2ccccc2)O/C(=C(/C#N)C(F)(F)F)S1,59,.,.,.,.,.
CSc1nc2ccc(S(=O)(=O)N3CCCCC3)cc2s1,50,.,.,.,.,.
COC(=O)c1cccc(NC(=O)c2nn(C)c(=O)c3ccccc23)c1,.,.,185,.,.,.
CC1Cc2ccccc2N1C(=O)CSc1nnnn1C (stereo unspecified),.,.,251,.,.,.
CC(=O)Nc1nc(COc2ccccc2)cs1,.,.,.,.,.,.
Cc1cc(C)cc(C(=O)NN2CCN(C)CC2)c1,.,.,.,.,.,.
CCOC(=O)CSc1nc2c(c(=O)n(C)c(=O)n2C)n1CCCc1ccccc1,.,.,269,.,.,.
CN(C)C(=S)Nc1ccc2c(c1)OCO2,.,.,.,.,.,.
O=C(Nc1ccccc1NC(=O)c1ccco1)c1ccco1,.,6.2,.,-19.2,-44.7,-27.2
COCC(=O)N(C)C1(c2nnnn2CCOC(=O)Nc2ccc(Cl)cc2)CCCCC1,.,.,.,?,.,.
O=S(=O)(NC1CCCCCCC1)c1cccs1,.,.,275,.,.,.
CCCn1nnc(NC(=O)c2cc3ccccc3o2)n1,.,.,.,.,.,.
CCCn1nnc(NC(=O)c2cccc(OCC(C)C)c2)n1,.,.,264,.,.,.
CN1CCCC(OC(=O)c2cc(Cl)ccc2Cl)C1 (stereo unspecified),.,.,258,.,.,.
CC1Cc2ccccc2N1C(=O)CN1C(=O)C(=O)N(Cc2ccccc2)C1=O (stereo unspecified),.,.,260,.,.,.
Cc1cc2cc(CN(C(=O)C3CC3)C3CCCC3)c3nnnn3c2cc1C,61,.,.,.,.,.
O=C(CN1C(=O)NC2(CCCC2)C1=O)N1CCN(C(=O)c2ccco2)CC1,.,.,.,.,.,.
O=C(CSc1nnnn1C1CCCC1)Nc1ccc(F)cc1,89,.,.,.,.,.
OCC#CCSc1nnc(-c2ccncc2)o1,.,.,251,.,.,.
Cc1cc(SCC(=O)NC(=O)c2cccn2C)nc2ccccc12,.,.,/,?,.,.
CN(C(=O)COC(=O)c1ccc(Cl)nc1)C1CCS(=O)(=O)C1 (stereo unspecified),.,.,.,.,.,.
O=C(NCCc1ccccc1)c1ccc(-n2cnnn2)cc1,.,.,.,.,.,.
Cc1noc(C)c1C(=O)N1CCN(c2ccc(OCc3ccccc3)cc2)CC1,.,.,/,?,.,.
COc1ccc(-c2nc(-c3ccccc3)nc(N3CCN(C)CC3)c2C#N)cc1,51,.,.,.,.,.
CC(C)(C)C(=O)N(CCN(C(=O)C(C)(C)C)c1ccccc1)c1ccccc1,50,.,.,.,.,.
CC1Cc2ccccc2N1C(=O)CCS(=O)(=O)c1cccs1 (stereo unspecified),125,148[activator],150,322[activator],222[activator],.
CCCCCCc1cc2cc(-c3nnc(-c4ccccc4OC)o3)c(=O)oc2cc1O,.,.,248,.,.,.
